A short description of experiment [1]: growth inhibition of DIPG glioma cells, dose response, cell-based, JHH-DIPG-1, MIPE4.0, CellTiter-Glo, qHTS (AID 1347062; cut-off not given, nearly all actives have AC50 up to about 27 µM;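 on AC50: cells exposed to compound for two days before readout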). The settings on record: JHH-DIPG-1 viability, CellTiter-Glo ATP luminescence. In general terms: In ATP-based viability assays light output follows the ATP content of the culture.
A short description of experiment [2]: growth inhibition of DIPG glioma cells, dose response, cell-based, SU-DIPG-IV, MIPE4.0, CellTiter-Glo, qHTS (AID 1347063).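 Further: compound exposure lasted 48 hours before the viability readout.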 The following applies: SU-DIPG-IV viability, CellTiter-Glo ATP luminescence.
Experiment [3] can be described thus: viability loss in pontine glioma line – cell-based, SU-DIPG-XXV, MIPE5.0, CellTiter-Glo, qHTS, dose response (AID 1347065; cut-off not given, nearly all actives have AC50 up to about 26 µM;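 further: cells exposed to compound for 48 hours before ATP readout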). The following applies: CellTiter-Glo ATP luminescence.
The nature of experiment [4]: JHH-DIPG-1 glioma cell viability, MIPE5.0 library, CellTiter-Glo luminescence, qHTS (AID 1347067; cut-off not given, nearly all actives have AC50 up to about 26 µM;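 further: cells exposed to compound for 48 hours before readout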). The settings on record: JHH-DIPG-1 glioma viability, CellTiter-Glo ATP luminescence.
The nature of experiment [5]: sensitizers of A549 cells to miR-34 induction, primary screen, imaging, A549 dox-inducible miR-34, nuclei and caspase counts (AID 1347080;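 active means compounds whose cell count with miR-34 switched on is under 0.7 times the count with it off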). The following applies: A549 miR-34 inducible, Hoechst nuclei count, 48 h.
A short description of experiment [6]: growth inhibition of DIPG glioma cells, dose response, cell-based, SU-DIPG-XIII, MIPE5.0, CellTiter-Glo, qHTS (AID 1347064; cut-off not given, nearly all actives have AC50 up to about 23 µM;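 on AC50: cells exposed to compound for 48 hours before the viability read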). The settings on record: SU-DIPG-XIII viability, CellTiter-Glo ATP luminescence.
Experiment [7] in a line: SU-DIPG-VI glioma cell viability, MIPE4.0 library, CellTiter-Glo luminescence, qHTS (AID 1347066).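 Further: cells exposed to compound for 48 hours before readout.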 The settings on record: CellTiter-Glo ATP luminescence.
Experiment [8] can be described thus: growth inhibition of DIPG glioma cells, dose response, cell-based, SU-DIPG-XIII, MIPE4.0, CellTiter-Glo, qHTS (AID 1347061; cut-off not given, nearly all actives have AC50 up to about 37 µM;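 further: cells exposed to compound for 48 hours before readout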). The settings on record: SU-DIPG-XIII viability, CellTiter-Glo ATP luminescence.
A short description of experiment [9]: SU-DIPG-XXV glioma cell viability, MIPE5.0 library, qHTS (AID 1347068; cut-off not given, nearly all actives have IC50 up to about 30 µM;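 on IC50: cells exposed to compound for 48 hours before viability readout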). (In general: qHTS replaces the single test concentration by a dilution series.)
Experiment [10] in a line: modifiers of HSF1 nuclear foci, imaging, Selleck Cancer Library (AID 1347162; in the data active means plate-normalised HSF1 focus index below about 0.46). The settings on record: human cells, at 10 µM; SSMD: measured here: HSF1 foci SSMD mean; cell count: measured here: cell number; plate-normalised HSF1 focus index: stronger effect = lower value.
Where [11] appears, read: stronger effect = lower value, cell number ratio, induced over uninduced.
Setting [12] is: measured here: relative caspase fold change +Dox/-Dox.
Setting [13] is: measured here: total cells with miR-34 induction, stronger effect = lower value.
[14] abbreviates: measured here: total cells without miR-34 induction.

SMILES strings stand for the structures. Records with an inconclusive call do not appear. Activity calls are given as the source filed them. Unless noted, cut-off not given; nearly all actives show AC50 up to about 30 µM.

In the case of `CO[C@H]1C[C@@H]2CC[C@@H](C)[C@@](O)(O2)C(=O)C(=O)N2CCCC[C@H]2C(=O)O[C@H]([C@@H](C)C[C@@H]2CC[C@@H](O)[C@H](OC)C2)CC(=O)[C@H](C)/C=C(\C)[C@@H](O)[C@@H](OC)C(=O)[C@H](C)C[C@H](C)/C=C/C=C/C=C/1C`, the AC50 is 20.9 µM (active) in experiment [1], 20.9 µM (active) in experiment [2], 16.6 µM (active) in experiment [3] and 23.5 µM (active) in [4]. Besides, the figures for the fold change in experiment [5] (setting [11]) and in [5] (setting [12]) were 0.999 (inactive) and 1.23, respectively. Besides, the results for the cell count in [5] (setting [13]) and in [5] (setting [14]) were 3690 and 3700, respectively.
In the case of `NC(CO)(CO)CCc1ccc(Sc2cccc(OCc3ccccc3)c2)cc1Cl`, the AC50 is 11.8 µM (active) in [1]; 11.8 µM (active) in experiment [2]; 8.33 µM (active) in experiment [6]; 9.34 µM (active) in experiment [3]; 18.7 µM (active) in experiment [7]; 9.34 µM (active) in experiment [4].
`Nc1cccc(S(=O)(=O)N2CCCN(S(=O)(=O)c3ccc4c(c3)OCCO4)CC2)c1`: the molecule was called inactive in experiment [8], in experiment [7] and in experiment [9].
On to `CCn1c(=O)c2c(nc(/C=C/c3ccc(OC)c(OC)c3)n2C)n(CC)c1=O`, for which the molecule was classed as inactive in experiment [1], in experiment [2], in [6], in experiment [7], in experiment [4] and in [9].
On to `COc1ccc(C[C@@H](C)[C@@H](C)Cc2ccc(OC)c(OC)c2)cc1OC`, for which, in experiment [1], the AC50 was 1.18 µM (active).
For the molecule `Nc1nc(OCc2ccccc2)c2[nH]cnc2n1`, the outcome in [1], in [2], in experiment [3], in [7], in [4] and in experiment [9] was inactive. The fold change in experiment [5] (setting [11]) is 0.895 (inactive); in experiment [5] (setting [12]) it was 1.25. Moreover, the figures for the cell count in experiment [5] (setting [13]) and in experiment [5] (setting [14]) were 8910 and 9960, respectively.
For the molecule `CNC(=O)[C@H](Cc1ccccc1)NC(=O)[C@H](CC(C)C)[C@H](CSc1cccs1)C(=O)NO`, the outcome in experiment [8], in experiment [7], in [4] and in experiment [9] was inactive.
On to `CCCCCCCc1ccc(CCc2cccc(O)c2C(=O)O)cc1`, for which the molecule was classed as inactive in experiment [1], in experiment [2], in experiment [3], in experiment [4] and in [9]. The same molecule showed an SSMD in [10] of 0.921. The molecule also yielded a cell count in experiment [10] of 6030. In addition, the plate-normalised HSF1 focus index in experiment [10] was 1.06 (inactive).
As to `CN(C1CCc2c(c3ccccc3n2CC(=O)O)C1)S(=O)(=O)c1ccc(F)cc1` (stereo unspecified), the result in experiment [8] and in experiment [7] was inactive. Further, the results for the fold change in experiment [5] (setting [11]) and in experiment [5] (setting [12]) were 1.07 (inactive) and 0.901, respectively. Further, the cell count was 6410 in [5] (setting [13]) and 5990 in experiment [5] (setting [14]).
In the case of `CC(=O)N(C)C1(c2ccccc2)CCN(CCC[C@]2(c3ccc(Cl)c(Cl)c3)CCCN(C(=O)c3ccccc3)C2)CC1`, the AC50 is 29.6 µM (active) in [1], 26.4 µM (active) in experiment [2] and 33.2 µM (active) in experiment [7].
In the case of `Cn1cc(-c2[nH]c3cc(NC(=O)[C@H](N)C4CCCCC4)cc4c3c2C=NNC4=O)cn1`, the AC50 in experiment [1] was 0.418 µM (active); in experiment [2] it was 1.18 µM (active); in experiment [6], 2.09 µM (active); in experiment [3] it was 1.18 µM (active); in [4] it was 16.6 µM (active). Further, the IC50 in experiment [9] was 4.68 µM (active). In [10], this molecule gave an SSMD of -1.12. The cell count in experiment [10] amounted to 6990. Besides, in experiment [10], the plate-normalised HSF1 focus index was 0.932 (inactive).
For `C[C@@H]1C/C=C/C=C/C=C/C=C/[C@@H](O[C@@H]2O[C@H](C)[C@@H](O)[C@H](N)[C@@H]2O)C[C@@H]2O[C@](O)(C[C@@H](O)C[C@@H]3O[C@H]3/C=C/C(=O)O1)C[C@H](O)[C@H]2C(=O)O`, in experiment [1], the outcome was inactive.
For the molecule `Cc1cc(Nc2cc(NC(=O)c3c(Cl)cccc3Cl)ccn2)nc(N)n1`, the AC50 in [1] was 18.7 µM (active); in experiment [2], 18.7 µM (active); in experiment [6] it was 8.33 µM (active); in experiment [3] it was 9.34 µM (active); in [4], 9.34 µM (active). Also, the IC50 in experiment [9] is 18.6 µM (active).

By AC50 is commonly meant the concentration at which the activity in the assay is half-maximal. By IC50 is commonly meant the concentration at which inhibition is half-maximal.

The values above are taken from PubChem BioAssay.
